Screening results (PubChem)
Compounds with a hit are over-represented: about 19% of the library has one in this group of screens.
TDP1 cell noCPT: qHTS for Inhibitors of human tyrosyl-DNA phosphodiesterase 1 (TDP1): qHTS in cells in absence of CPT. DT40 Tdp1-/- hTDP1 cells, no CPT, ATP luminescence, 48 h. Potency, µM (highest dose often 46.2 µM), most hits filed as inhibitors. hit rate 15% among 420,000; further: nearly all actives have a fitted effect of over 55% in size
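A cellular qHTS used chicken DT40 cells lacking endogenous Tdp1 but carrying stably transfected human TDP1. Compounds were applied without camptothecin, and cell growth kinetics were judged by ATP-dependent luminescence after ≥48 hr.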
TDP1 inh: inhibitors of human tyrosyl-DNA phosphodiesterase TDP1; hit rate 0.28% among 350,000; Q9NUW8; Potency, µM (top dose mostly 130 µM), hits mostly inhibitors; AID 485290; recombinant TDP1, AlphaScreen DNA substrate cleavage; further: nearly all actives have a fitted effect of over 40% in size
Target sequence (Q9NUW8 whole entry, looked up): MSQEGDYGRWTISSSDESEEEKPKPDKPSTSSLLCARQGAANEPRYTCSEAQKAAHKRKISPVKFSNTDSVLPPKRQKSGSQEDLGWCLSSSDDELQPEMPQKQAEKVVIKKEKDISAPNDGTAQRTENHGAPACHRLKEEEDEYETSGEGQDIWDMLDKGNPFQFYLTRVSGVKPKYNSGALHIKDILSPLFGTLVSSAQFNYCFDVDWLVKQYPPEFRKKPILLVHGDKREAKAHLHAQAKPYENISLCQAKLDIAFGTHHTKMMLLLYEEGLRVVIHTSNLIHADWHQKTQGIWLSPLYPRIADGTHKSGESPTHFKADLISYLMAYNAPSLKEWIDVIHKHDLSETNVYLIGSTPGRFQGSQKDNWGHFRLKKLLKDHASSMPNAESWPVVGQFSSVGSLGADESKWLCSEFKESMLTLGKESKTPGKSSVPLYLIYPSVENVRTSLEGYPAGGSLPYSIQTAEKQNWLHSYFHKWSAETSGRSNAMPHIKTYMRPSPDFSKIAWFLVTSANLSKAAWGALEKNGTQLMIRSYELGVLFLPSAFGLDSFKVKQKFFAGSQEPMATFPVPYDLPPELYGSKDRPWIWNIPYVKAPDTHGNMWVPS
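Enzyme-compound mixtures sat 15 min at room temperature, followed by a 5 min reaction with 15 nM final substrate and 10 min with AlphaScreen beads. Recombinant human Tdp1 was used at 1 nM final.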
TDP1 cell CPT: growth inhibition of DT40 Tdp1-/-;hTDP1 cells with camptothecin (screen for TDP1 inhibitors); chicken DT40 Tdp1-/-;hTDP1 cells + 20 nM CPT, ATP luminescence, 48 h; hit rate 12% among 420,000; AID 686979; Potency, µM (doses to about 46.2 µM), most hits filed as inhibitors; further: nearly all actives have a fitted effect of over 55% in size
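Chicken DT40 Tdp1-/- cells stably complemented with human TDP1 were seeded at 400 cells/well in medium containing 20 nM camptothecin, exposed to pin-transferred compounds, and grown at 37 °C for at least 48 hr. Viability was read as ATP luminescence.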
Gal4-VP16 FLuc: Gal4-VP16 reporter inhibition counter-screen. Potency, µM (series often up to 53.6 µM), usual class: inhibitors. AID 2546. hit rate 3.5% among 310,000. Drosophila S2 Gal4-VP16 UAS-luciferase, luminescence, 20 h;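 further: Gal4-VP16 expression switched on by copper sulfate through the metallothionein promoter; nearly all actives have a fitted effect of over 50% in size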
RORg inh: inhibitors of mouse ROR gamma transcriptional activity; Drosophila S2 Gal4-RORgamma UAS-luciferase reporter, 20 h; Potency, µM (highest dose often 53.6 µM), usual class: inhibitors; hit rate 5.4% among 310,000; AID 2551; further: nearly all actives have a fitted effect of over 60% in size
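Luminescence from a UAS-regulated Photinus luciferase reporter in stably transfected Drosophila Schneider cells is measured; decreased signal marks ROR gamma inhibition. Fusion expression is induced by 700 uM copper sulfate for 20 hr.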
Hits are given with their value. The call rests on the fitted dose curve; in most records, active means well fitted curve in the direction sought with a large enough effect; inconclusive means small, poorly fitted or top-dose-only effect, or another doubt; inactive means no such curve, though single readings can be large; an effect the other way counts as inactive or inconclusive.

`CCOC(=O)C1=C(C)OC(=Cc2ccccc2)C1=O` gave TDP1 cell noCPT 0.0092µM and TDP1 cell CPT inactive.
`S=C(c1cn(Cc2ccccc2)c2ccccc12)N1CCOCC1` gave TDP1 cell noCPT inconclusive, TDP1 inh inactive, TDP1 cell CPT inactive, Gal4-VP16 FLuc inactive and RORg inh 11µM.
For Cc1cccc(-c2ncc(CN3CCN(C4CCCC4)C(CCO)C3)cn2)c1 (centres undefined) the results were TDP1 cell noCPT inactive, TDP1 inh inactive, TDP1 cell CPT inactive, Gal4-VP16 FLuc inactive and RORg inh inactive.
Screening CCN1C(=O)CC(N2CCN(c3ccc(Cl)cc3)CC2)C1=O (centres undefined) returned TDP1 cell noCPT inactive, TDP1 inh inactive, TDP1 cell CPT inactive, Gal4-VP16 FLuc inactive and RORg inh inactive.
`CCc1nnc(SC(CC)C(=O)Nc2ccc(OC)c(Cl)c2)c2cc3occc3n12` (centres undefined) gave TDP1 cell noCPT inconclusive, TDP1 inh inactive and TDP1 cell CPT inconclusive.
Screening Cc1cccc2c1-c1sc(C(=O)Nc3cccnc3)cc1CO2 returned TDP1 cell noCPT inactive, TDP1 inh inactive, TDP1 cell CPT inconclusive, Gal4-VP16 FLuc inactive and RORg inh inactive.
`CCOC(=O)c1[nH]cnc1C(=O)Nc1ccc(Cl)cc1` gave TDP1 cell noCPT inactive, TDP1 inh inactive, TDP1 cell CPT inactive, Gal4-VP16 FLuc inactive and RORg inh inconclusive.
Screening Cn1c(SCc2ccccc2)nnc1C1CCCNC1 (centres undefined) returned TDP1 cell noCPT inactive, TDP1 inh inactive, TDP1 cell CPT inactive, Gal4-VP16 FLuc inactive and RORg inh inactive.
`Cc1ccc2nc(-c3ccc(SCC(=O)Nc4nc(C)cs4)nc3)[nH]c2c1` gave TDP1 cell noCPT 10.3µM, TDP1 inh inactive, TDP1 cell CPT 18.4µM, Gal4-VP16 FLuc inconclusive and RORg inh inactive.
`C=C1SC(Nc2c(C)cc(C)cc2C)=NC12CCCCC2` gave TDP1 cell noCPT 18.4µM, TDP1 inh inactive, TDP1 cell CPT inconclusive, Gal4-VP16 FLuc 0.631µM and RORg inh inconclusive.
COCC1CCCN(Cc2cn(-c3ccccc3F)nc2-c2cc(C)sc2C)C1 (centres undefined) was read as TDP1 cell noCPT 18µM, TDP1 inh inactive, TDP1 cell CPT 16µM, Gal4-VP16 FLuc inactive and RORg inh inactive.
For S=C(NCCc1ccc(Cl)cc1)NC1CCCCC1 the results were TDP1 cell noCPT inconclusive, TDP1 inh inactive, TDP1 cell CPT inconclusive, Gal4-VP16 FLuc 5.01µM and RORg inh 3.55µM.
Screening Clc1ccc(C=NN2CCCCCC2)c(Cl)c1 returned TDP1 cell noCPT inconclusive and TDP1 cell CPT inactive.
CCCCOCCCNC(=O)Cc1ccccc1OC was read as TDP1 cell noCPT inconclusive, TDP1 inh inactive, TDP1 cell CPT inconclusive, Gal4-VP16 FLuc inactive and RORg inh inactive.
For Cc1ccc(NC(=O)CN2CCCC2c2cccn2C)c(Br)c1 (centres undefined) the results were TDP1 cell noCPT 15µM, TDP1 inh inactive and TDP1 cell CPT inconclusive.
Screening CCOC(=O)C1CCN(c2cc(C)nc3ccc(OC)cc23)CC1 returned TDP1 cell noCPT 16µM, TDP1 inh inactive, TDP1 cell CPT inconclusive, Gal4-VP16 FLuc inactive and RORg inh inactive.
Cc1ccccc1NC(=S)NC(NC(=O)C(C)(C)C)C(Cl)(Cl)Cl (centres undefined) was read as TDP1 cell noCPT inactive, TDP1 inh inactive, TDP1 cell CPT inactive, Gal4-VP16 FLuc inactive and RORg inh inconclusive.
For COc1ccc(NC(=O)C[C@H]2C(=O)N(c3ccccc3)C[C@@H]2C)cc1 the results were TDP1 cell noCPT inconclusive and TDP1 cell CPT inactive.
For C=CCn1c(SCC(=O)Nc2nnc(C)s2)nnc1C1CC1 the results were TDP1 cell noCPT inactive, TDP1 inh 28µM, TDP1 cell CPT inactive, Gal4-VP16 FLuc inactive and RORg inh inactive.
`CCOC(=O)C(C)Sc1nc(=O)n2cccc(C)c2n1` (centres undefined) gave TDP1 cell noCPT inactive, TDP1 inh inactive, TDP1 cell CPT inactive, Gal4-VP16 FLuc inactive and RORg inh inactive.
For Cc1ccc(S(=O)(=O)N(CC(=O)N2CCC(C)CC2)Cc2ccccc2F)cc1 the results were TDP1 cell noCPT inconclusive, TDP1 inh inactive, TDP1 cell CPT inconclusive, Gal4-VP16 FLuc inactive and RORg inh inactive.
Cc1cc(NC(=O)CSc2nnc3ccc(-c4ccccc4)nn23)no1 was read as TDP1 cell noCPT inactive and TDP1 cell CPT inactive.
O=C(COc1ccc2ccccc2c1)NC1=NCCS1 was read as TDP1 cell noCPT inactive, TDP1 inh inactive, TDP1 cell CPT inconclusive, Gal4-VP16 FLuc inactive and RORg inh inactive.
`COc1ccc(CN(Cc2ccccc2)C(=O)CN2CCN(C)CC2)cc1COc1ccc(NC(C)=O)cc1` gave TDP1 cell noCPT 18µM, TDP1 inh inactive and TDP1 cell CPT inconclusive.
For COC(=O)C1=C(C)N(Cc2ccccc2)C(=NCc2ccc(OC)cc2)N[C@H]1c1cccc(F)c1 the results were TDP1 cell noCPT 16.4µM, TDP1 cell CPT 14.6µM, Gal4-VP16 FLuc inactive and RORg inh inactive.
Screening COc1cccc(-c2nnc3n2N=C(c2cc(OC)ccc2OC)CS3)c1 returned TDP1 cell noCPT 15µM, TDP1 inh inactive, TDP1 cell CPT inconclusive, Gal4-VP16 FLuc inactive and RORg inh inconclusive.
`COC(=O)c1sccc1-c1ccc(C(=O)Nc2cccc(Cl)c2)o1` gave TDP1 cell noCPT 23µM, TDP1 inh inactive, TDP1 cell CPT inconclusive, Gal4-VP16 FLuc inactive and RORg inh inactive.
Screening Cc1ccc(S(=O)(=O)Nc2c(Cl)c(Cl)c(O)c3ccccc23)cc1 returned TDP1 inh inactive, Gal4-VP16 FLuc inconclusive and RORg inh 18µM.
`CS(=O)(=O)Nc1cccc(-c2nc(Nc3ccc(F)cc3)c3ccccc3n2)c1` gave TDP1 cell noCPT 4.1µM, TDP1 inh inactive, TDP1 cell CPT 5.8µM, Gal4-VP16 FLuc inconclusive and RORg inh inactive.
Screening CCn1c2ccc(F)cc2c2nnc(NN)nc21 returned TDP1 cell noCPT 16µM, TDP1 inh inactive, TDP1 cell CPT inconclusive, Gal4-VP16 FLuc inactive and RORg inh inactive.
O=C(/C=C/c1cccc([N+](=O)[O-])c1)c1ccc([N+](=O)[O-])o1 was read as TDP1 cell noCPT 0.16µM and TDP1 cell CPT 0.16µM.
